MITF inh: inhibitors of human MITF | hit rate 0.91% among 650,000 | AlphaScreen MITF homodimerization, bead proximity signal | O75030 | inhibition, % at 2.6 µM | AID 1259374; in the data active means inhibition above about 50%;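 further: 0% = vehicle wells with protein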
GPR151 ag: activates the human receptor GPR151 | hit rate 1% among 650,000 | PathHunter beta-arrestin GPR151 cells, luminescence | Q8TDV0 | activation, % at 11.2 µM | AID 1508602; in the data active means activation above about 4.9%;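 further: 0% = median of compound wells and 100% = cells with positive control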
Target sequence (Q8TDV0 whole entry, looked up): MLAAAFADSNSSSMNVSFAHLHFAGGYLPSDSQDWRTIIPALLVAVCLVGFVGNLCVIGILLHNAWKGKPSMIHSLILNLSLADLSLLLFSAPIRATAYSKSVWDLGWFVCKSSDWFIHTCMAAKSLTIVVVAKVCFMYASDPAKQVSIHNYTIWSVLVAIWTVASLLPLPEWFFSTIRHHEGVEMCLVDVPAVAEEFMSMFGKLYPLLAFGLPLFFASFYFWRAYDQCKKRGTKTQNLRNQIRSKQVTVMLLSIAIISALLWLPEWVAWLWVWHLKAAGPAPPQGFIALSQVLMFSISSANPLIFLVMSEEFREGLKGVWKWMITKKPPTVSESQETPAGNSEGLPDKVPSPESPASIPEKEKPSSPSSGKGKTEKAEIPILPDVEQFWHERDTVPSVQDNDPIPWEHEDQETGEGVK
FBW7 activator: human FBW7 E3 ligase activation, primary screen. AlphaScreen FBW7–phospho-cyclin E peptide binding, activator screen. hit rate 0.13% among 650,000. Q969H0. AID 1259310. normalized activity (activation), % at 26.1 µM; in the data active means normalized activity above about 1.9%;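 further: purified mutant Fbw7 with reduced substrate affinity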
TEAD-YAP inh: TEAD-YAP interaction inhibition; hit rate 1.4% among 640,000; HEK-TIYL cells, TEAD-Gal4/YAP UAS-luciferase luminescence; inhibition, % at 9.12 µM; in the data active means inhibition above about 32%;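 further: 0% = median of test compound wells and 100% = reference inhibitor wells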
GPR151 conf act: confirmation of human GPR151 activators. shares compounds with GPR151 ag. GPR151 PathHunter beta-arrestin cells, luminescence, 90 min; % of EA-reagent control over plate median. activation, % at 11.2 µM. 6,700 tested, under 10 active;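 active means mean percent activation across replicates above the confirmation screen cutoff of 4.91%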
GPR119 counter: counter-screen for GPR151 activators: effect on human GPR119 | shares compounds with GPR151 ag | GPR119 PathHunter beta-arrestin cells, luminescence, 90 min; 0 = compound-well median, 100 = enzyme-acceptor control | activation, % at 11.2 µM | hit rate 0.3% among 6,700;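 active means mean percent activation in the counterscreen above 29.09%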;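 further: counterscreen on off-target GPR119 to flag nonselective hits from the GPR151 activator screen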
* hit, by the source's call; · = no result given. Shown are actives, neighbours in structure and some others; about 3.5% of the full set was active somewhere.

SMILES | MITF inh | GPR151 ag | FBW7 activator | TEAD-YAP inh | GPR151 conf act | GPR119 counter
O=C(NCCCO)/C(=C/c1ccccc1F)NC(=O)c1ccccc1 | -2 | 5.0* | 0 | 5 | 0 | 6
CCOC(=O)C1CCN(C(=O)c2cc(S(=O)(=O)N3CCCC3)cn2C)CC1 | 8 | 0 | 0 | 8 | · | ·
COc1ccc(N2CC(O)=C(c3nc4ccccc4[nH]3)C2=N)cc1Cl | 0 | 6.0* | 0 | -18 | 0 | -3
O=C(N/N=C/c1ccncc1)c1cc(-c2ccc(Br)cc2)n[nH]1 | 7 | 5.8* | 0 | -10 | 0 | -2
COC(=O)C1=C(C(=O)OC)[C@@H]2N(C)c3ccc(OC)cc3[C@@]23C[C@@H](C(=O)OC)N(C(=O)c2ccco2)C3=N1 | 16 | 6.1* | 0 | · | 0 | -3
COc1cccc(COC(=O)NC(C)C2COc3ccccc3O2)c1 (stereo unspecified) | 0 | 1 | 0 | -5 | · | ·
Cc1ccc(Cn2c(=O)c3c(nc(NCCCO)n3C)n(C)c2=O)cc1 | 20 | -1 | 0 | -3 | · | ·
Cc1cc(Cl)ccc1OCC(=O)NCc1cccnc1 | 10 | -1 | 0 | -4 | · | ·
COC(=O)c1ccc(NC(=O)/C=C/c2ccccc2Cl)cc1 | 5 | 6.1* | 1 | -5 | 0 | 6
Cc1cccc(-c2cc(C(=O)Nc3ccc(F)c([N+](=O)[O-])c3)c3ccccc3n2)c1 | -7 | 5.7* | 0 | -7 | 1 | 18
CCCCN1C(=O)C2C(C(=O)Nc3ccc(C)c(Cl)c3)C3C=CC2(O3)C1C(=O)NC1CCCCC1 (stereo unspecified) | -13 | 9.6* | 0 | -5 | 0 | 3
O=C1/C(=C\c2ccc(-c3ccc(Cl)cc3)o2)Sc2ccccc21 | 10 | 8.4* | 0 | -9 | 0 | 0
CC(C)(C)OC(=O)COc1ccc(/C=N/NC(=O)CC#N)cc1 | 18 | -2 | 0 | -62 | · | ·
CCC(CC)NC(=O)c1ccc(C)c([N+](=O)[O-])c1 | 1 | 5.2* | 0 | -1 | 1 | 0
Cc1ccccc1OCCCC(=O)Nc1nc(-c2ccccc2)cs1 | -14 | 7.1* | 0 | -1 | -1 | 0
CCOc1cccc2cc(-c3csc(Nc4ccc(OC)c(OC)c4)n3)c(=O)oc12 | -4 | 1 | 0 | -8 | · | ·
FC(F)(F)c1ccc(NCCN2CCOCC2)nc1 | -13 | 8.2* | 0 | 2 | 0 | 2
CCOC(=O)c1cccc2c1NC(c1ccc([N+](=O)[O-])cc1)C1CC=CC21 (stereo unspecified) | 13 | 0 | 0 | 7 | · | ·
C[n+]1ccccc1/C=C/c1ccccc1 | 9 | 0 | 0 | 0 | · | ·
COc1ccc(-n2c(C)cc(C(=O)COC(=O)c3ccc(Cl)nc3)c2C)cc1 | 3 | 1 | 0 | 7 | · | ·
O=C(OC1CCCCC1=O)c1ccc(S(=O)(=O)NCc2ccco2)cc1 (stereo unspecified) | 14 | 0 | 0 | 0 | · | ·
Cc1ccc(C(=O)N(C)c2ccccc2)cc1 | 12 | 5.0* | 0 | -4 | -1 | -5
O=C(Cc1ccccc1)N/N=C/c1ccccn1 | 2 | -1 | 0 | -17 | · | ·
Cc1ccc(NC(=O)NCC2(O)CCCC2)cc1C | 12 | 7.5* | 0 | -29 | 1 | -3
CC1CCCC(NC(=O)C2N(CCN3CCCCC3C)C(=O)C3C(C(=O)Nc4ccc(Cl)cc4)C4C=CC32O4)C1C (stereo unspecified) | 15 | -1 | 0 | 4 | · | ·
SMILES | MITF inh | GPR151 ag | FBW7 activator | TEAD-YAP inh | GPR151 conf act | GPR119 counter
CC1=C(C(=O)OCCOc2ccccc2)C(c2ccccc2Br)NC(=O)N1 (stereo unspecified) | -4 | 0 | 0 | 0 | · | ·
COc1ccc(-n2c(SCC(=O)Nc3cccc(C)c3)nc3n[nH]c(C)c3c2=N)cc1 | 12 | 0 | 0 | 14 | · | ·
CC(C)N(CCNC(=O)c1cccc(-c2ccc3c(ccn3C)c2)n1)C(C)C | -9 | 12* | 2.2* | 9 | 1 | 4
COC(=O)CCC(=O)Nc1ccc(OC)c(Cl)c1 | -2 | 6.0* | 0 | 6 | 0 | 12
CCOC(=O)C(NCCc1ccccc1)(NC(=O)c1ccc(OC)cc1)C(F)(F)F (stereo unspecified) | 4 | 1 | 0 | -7 | · | ·
COc1cc(/C=C/c2[nH]c(=O)[nH]c(=O)c2[N+](=O)[O-])cc(OC)c1OC | 10 | 7.7* | 0 | -3 | -1 | -4
CC(C)n1cnc2c(NCCc3ccc(O)cc3)nc(Nc3ccc(C(F)(F)F)cc3)nc21 | -6 | 0 | 0 | 1 | · | ·
COc1ccc(S(=O)(=O)N2CCN(C3CCCCCCC3)CC2)cc1 | 32 | 0 | 0 | 1 | · | ·
CC(C(=O)Nc1cccc(C(F)(F)F)c1)N(c1ccc(Cl)cc1)S(C)(=O)=O (stereo unspecified) | -12 | 6.8* | 0 | -4 | 0 | 0

Bioassay records deposited in PubChem by The Scripps Research Institute Molecular Screening Center.
